From PubChem BioAssay
Calls of active or inactive are those of the source.

Tests used:
Albumin (Bos taurus) = Albumin (Bos taurus) (UniProt P02769); test: bovine serum albumin binders on microarray, profiling panel, artefact control for SMM control protein annotation, biochemical, small-molecule microarray, Alexa647 label, 635/667 nm fluorescence (AID 1118); details: BSA-A647 binding, fluorescence 635 nm, higher = more signal;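 note: score merges 667 nm emission intensity and signal-to-noise per printed compound spot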
[1] = small-molecule microarray binders of probe aXIP, primary screen, biochemical, NeuroSMM set, 635/667 nm fluorescence (AID 1119); details: higher = more signal, called active from +8 up or from −8 down;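 note: probe is the protein aXip251-270 applied at 1 µg/mL to compound-printed slides; binding of probe to printed compounds measured as 667 nm fluorescence plus signal to noise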
[2] = small-molecule binders of probe aNOTCH3, primary screen, biochemical, small-molecule microarray, 635/667 nm fluorescence (AID 1120); details: higher = more signal;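 note: probe is a biotin-tagged antibody raised against NOTCH3 rather than NOTCH3 protein; score merges spot fluorescence near 667 nm with spot signal to noise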
[3] = small-molecule binders of probe aNOTCH2, primary screen, biochemical, small-molecule microarray, 635/667 nm fluorescence (AID 1121); details: higher = more signal;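 note: score merges feature fluorescence read at 667 nm with its signal to noise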
[4] = molecular target: Carbonic anhydrase 2 (Homo sapiens) (UniProt P00918); test: CAII small-molecule binders, profiling panel, biochemical, small-molecule microarray, Alexa647-labelled CAII (AID 1122); details: CAII-A647 binding fluorescence, higher = more signal
[5] = COS7 lysate on small-molecule microarray, probe aHis, 635 nm (AID 1123); details: COS7 cell lysate, fluorescence, higher = more signal;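 note: z-score combines 667nm fluorescence intensity with signal-to-noise per printed compound spot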
[6] = compound binding in COS7 lysate, probe aLAP1, primary screen, cell lysate, small-molecule microarray (AID 1124); details: probe aLAP1, fluorescence, higher = more signal;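 note: lysate comes from COS7 cells expressing LAP1 and is applied at 0.3 µg/mL; score merges spot fluorescence near 667 nm with signal-to-noise over triplicate slides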
Sam68 (KHDRBS1) = test: Sam68 small-molecule binders, primary screen, biochemical, small-molecule microarray, 635 nm fluorescence (AID 1125); details: small-molecule microarray binding, higher = more signal;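 note: score merges 667 nm channel intensity with signal to noise over triplicate slides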
[7] = tested on: Chordin-like protein 2 (CHRDL2); test: CHRDL2 small-molecule binders, primary screen, biochemical, small-molecule microarray, 635 nm fluorescence (AID 1126); details: small-molecule microarray binding, fluorescence 635 nm; higher = more signal;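 note: printed compound slides probed with Chrdl2 protein at 4 µg/mL for 1 h at 4 C; score merges 667 nm emission intensity with signal to noise over three replicate slides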
[8] = molecular target: Concanavalin-A (Canavalia ensiformis) (UniProt P02866); test: ConA small-molecule binders, primary screen, artefact control for SMM control protein annotation, biochemical, small-molecule microarray, Alexa647 label, 635 nm (AID 1127); details: ConA-A647 binding fluorescence, higher = more signal;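 note: z combines 667 nm emission intensity with signal-to-noise across three replicate slides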
Concanavalin-A (Canavalia ensiformis), sequence (P02866 whole entry, looked up): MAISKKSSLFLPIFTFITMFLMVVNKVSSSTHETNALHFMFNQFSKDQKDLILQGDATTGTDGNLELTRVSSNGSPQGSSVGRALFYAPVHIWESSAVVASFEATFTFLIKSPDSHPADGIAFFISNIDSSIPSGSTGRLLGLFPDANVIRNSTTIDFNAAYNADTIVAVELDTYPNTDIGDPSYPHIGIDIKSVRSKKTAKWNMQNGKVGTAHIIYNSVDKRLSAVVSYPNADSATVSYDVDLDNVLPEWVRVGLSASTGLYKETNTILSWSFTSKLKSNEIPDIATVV

Albumin (Bos taurus), sequence (P02769 whole entry, looked up): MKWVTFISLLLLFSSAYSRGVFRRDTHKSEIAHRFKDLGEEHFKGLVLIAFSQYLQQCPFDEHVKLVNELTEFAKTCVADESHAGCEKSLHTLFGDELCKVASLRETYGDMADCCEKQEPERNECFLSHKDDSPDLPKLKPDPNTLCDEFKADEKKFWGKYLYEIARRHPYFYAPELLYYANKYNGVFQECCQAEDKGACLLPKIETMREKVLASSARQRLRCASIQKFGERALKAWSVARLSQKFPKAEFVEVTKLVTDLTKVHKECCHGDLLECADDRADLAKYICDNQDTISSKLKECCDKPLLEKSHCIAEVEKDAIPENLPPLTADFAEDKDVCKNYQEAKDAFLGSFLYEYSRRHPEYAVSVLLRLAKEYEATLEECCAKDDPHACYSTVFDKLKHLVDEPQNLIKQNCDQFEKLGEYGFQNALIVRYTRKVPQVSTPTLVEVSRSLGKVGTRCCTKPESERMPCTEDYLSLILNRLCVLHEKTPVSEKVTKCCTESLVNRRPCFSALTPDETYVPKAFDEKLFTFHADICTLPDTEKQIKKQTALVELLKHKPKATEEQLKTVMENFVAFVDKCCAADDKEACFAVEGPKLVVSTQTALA

Structure (SMILES) | composite z-score (Albumin (Bos taurus)) | composite Z-score [1] | composite z-score [2] | composite z-score [3] | composite z-score [4] | composite z-score [5] | composite z-score [6] | composite z-score (Sam68 (KHDRBS1)) | composite z-score [7] | composite z-score [8]
CC[C@@H]1C=C(C(=O)O)[C@H](c2ccc(C)cc2)N1S(=O)(=O)c1ccc(C)cc1 | 0.74 | 0.827 (inactive) | 0.0876 | -0.101 | 0.759 | 0.969 | 0.0014 | 1.19 | -0.697 | 0.759
CCOC(=O)C1=CC[C@@H](c2ccc(C(F)(F)F)cc2)N(S(=O)(=O)c2ccc(C)cc2)[C@H]1c1ccccc1 | 0.871 | 0.506 (inactive) | 0.158 | 0.21 | 0.603 | 2.27 | 0.782 | 1.31 | -0.863 | 1.13
CCCCC(=C=CC[C@H](O)c1cccc(OCCO)c1)C[C@H](O)c1ccccn1 | 0.424 | 0.152 (inactive) | -0.0014 | -0.153 | 0.693 | -0.0434 | -0.165 | -0.15 | 0.23 | 0.503
C=C(C(=O)CC[C@H](OC(C)=O)c1ccccc1OCCO)C(C)C | 0.0421 | -0.361 (inactive) | 0.029 | -0.0325 | -0.371 | -0.754 | 1.87 | -0.4 | -0.163 | -0.104
CCOC(=O)C1=CCC(c2ccc(F)cc2)N(S(=O)(=O)c2ccc(C)cc2)C1 (stereo not given) | 0.569 | -0.297 (inactive) | 0.0351 | -0.113 | 0.397 | 0.75 | 0.552 | 0.376 | 0.563 | 0.221
CCC(CC)C(O)C1C=CC2C(=O)N(c3ccccc3)C(=O)C2N1Nc1ccccc1 (stereo not given) | 0.803 | 0.62 (inactive) | 0.708 | 0.272 | 0.491 | 2.44 | 0.383 | 1.31 | 0.0429 | 1.16
CC(C)OC(=O)C=C1C[C@@H](c2cccc(Cl)c2)O[C@@H](c2cccc(Cl)c2)O1 | 0.466 | 0.806 (inactive) | -0.137 | 0.0234 | 0.299 | 1.68 | 0.484 | -0.296 | -0.579 | 0.99
C=CCC(OC(C)=O)[C@@H]1[C@@H](N(Cc2ccc(-c3ccccc3)cc2)C(=O)Cc2ccc(F)cc2)c2cc(OCCCO)ccc2N1C(=O)c1ccc2ccccc2c1 (stereo not given in full) | -0.153 | -0.301 (inactive) | 0.119 | 0.0251 | 0.0176 | 0.361 | 0.225 | 0.112 | -0.132 | -1.04
COC(=O)C(CC#Cc1ccc2c(c1)[C@]1(C(=O)N2)[C@H](c2ccccc2OCCO)N2[C@H](c3ccccc3)[C@H](c3ccccc3)OC(=O)[C@H]2[C@@H]1C(N)=O)C(=O)OC | 0.468 | 0.389 (inactive) | 0.631 | 0.25 | 0.672 | 2.09 | 0.493 | 0.519 | 0.0031 | 0.736
CC(=O)Nc1cc(Br)ccc1C(=O)NCc1ccccc1 | 0.744 | -0.34 (inactive) | -0.0311 | -0.123 | 0.23 | 1.18 | -0.458 | 0.494 | -0.141 | 0.811
O[C@@H](Cc1ccccc1)[C@@H](/C=C/C1CC1)NCc1cccc(Cl)c1 | -0.0308 | -0.515 (inactive) | -0.272 | -0.146 | -0.397 | -0.266 | -0.273 | -0.53 | -1.11 | -0.509
COC(=O)[C@@]1(Cc2ccccc2)[C@H]2c3cc(C(=O)N(C)C)n(Cc4ccc(OC)c(OC)c4)c3C[C@H]2CN1C(=O)c1ccccc1 | 0.864 | 0.0388 (inactive) | 0.775 | 0.318 | 0.467 | 3.07 | 0.463 | 1.29 | -0.78 | 0.829
COc1cc2c(cc1O)C=[N+](Cc1cc3c(cc1Br)OCO3)CC2 | -0.71 | -0.402 (inactive) | -0.185 | -0.126 | 0.844 | 0.0478 | 0.27 | -0.54 | -0.139 | -1.27
O=C1NC(=O)C2C1C=CC(C(O)c1ccc(I)cc1)N2Nc1ccccn1 (stereo not given) | 0.898 | 0.369 (inactive) | -0.0677 | -0.0026 | 0.819 | 2.35 | 1.48 | -0.302 | 0.37 | 0.445
C=CC[C@]1(C(N)=O)COC(c2ccc(OCCCO)cc2)=N1 | 0.102 | 0.0767 (inactive) | 0.0831 | -0.104 | 0.903 | 0.148 | -0.136 | -0.133 | 0.0919 | 0.817
COC(=O)[C@@]1(CCC(=O)OC(C)(C)C)N=C(c2ccc(OCCCO)cc2)O[C@H]1c1ccccc1 | -0.735 | 0.21 (inactive) | -0.0716 | 0.0464 | 0.687 | 2.16 | 0.637 | -0.297 | 0.0741 | 0.57
C#CCOc1ccc(C[C@@H](C(=O)OC)N(CC#C)[C@@H](/C=C/C2CC2)[C@H](O)Cc2ccccc2)cc1 | -0.485 | -0.423 (inactive) | -0.19 | -0.208 | 0.0591 | -0.148 | 0.286 | -0.51 | 0.212 | -0.557
C=CC[C@]1(C(N)=O)N=C(c2ccc(OCCCO)cc2)O[C@H]1c1ccccc1 | 0.34 | 0.15 (inactive) | -0.0284 | 0.102 | 0.779 | 0.916 | -0.137 | -0.188 | 0.204 | 0.721
C[N+](C)(C)CCCC[C@@H]1NC(=O)[C@@H]2C[C@H](C(=O)NCCCCCCNC(=O)CS)[C@H](c3ccc(O)cc3)N2C1=O | 0.303 | 0.0896 (inactive) | -0.443 | -0.115 | 0.82 | 0.443 | 0.596 | -0.731 | -0.377 | 0.871
[N-]=[N+]=NCc1ccccc1[C@@H]1OC(c2ccc(OCCCO)cc2)=N[C@]1(CCS(=O)(=O)c1ccccc1)C(=O)N1CCOCC1 | 0.923 | -0.244 (inactive) | 0.391 | 0.104 | 0.513 | 2.62 | 0.254 | 1.3 | -0.213 | 1.19
O=C1C2C=CC(C(O)c3c(F)cccc3Cl)N(Nc3ccccc3F)C2C(=O)N1c1ccccc1 (stereo not given) | 0.913 | -0.145 (inactive) | 0.185 | -0.0216 | 0.691 | 1.67 | 0.497 | 1.21 | -0.534 | 0.972
Cc1ccc(/C=C/C=O)cc1 | 0.931 | 0.421 (inactive) | -0.217 | -0.117 | -0.287 | 0.206 | 0.127 | -0.912 | 0.24 | -0.156
COC(=O)c1c(CC[C@@H](CO)NC(=O)N[C@H](Cc2ccccc2)Cn2cc(-c3ccccn3)nn2)oc(C(C)=O)c1C(=O)OC | 0.687 | 0.794 (inactive) | -0.154 | -0.118 | 0.71 | 0.798 | 1.26 | 0.954 | -0.418 | 1.09
CCCCCCc1nc(-c2ccc(-c3ccc(Cl)c(Cl)c3)o2)c(C)c2c1[Si](C(C)C)(C(C)C)OC2 | 0.13 | 0.0001 (inactive) | -0.1 | -0.166 | 0.0293 | 0.645 | -0.173 | 0.1 | -1.06 | 0.999
O=C1N(CCS(=O)(=O)c2ccccc2)c2ccccc2[C@@H]2OC(c3ccc(OCCCO)cc3)=N[C@]12Cc1ccccc1 | 0.484 | -0.209 (inactive) | 0.126 | -0.0244 | 0.391 | 0.898 | 0.474 | 1.3 | 0.837 | 1.12
COc1cc(CO)cc(I)c1O[C@H]1C=C(C(=O)NCCO)C[C@@H](N(C(=O)c2cc3ccccc3oc2=O)C2CCCCCC2)[C@@H]1O | 0.179 | -0.161 (inactive) | 0.0084 | -0.0282 | -0.177 | -0.149 | 0.0826 | 0.0348 | 0.13 | 0.66
CS(=O)(=O)CCOC(=O)C1=CC(CCCO)=CC(C2CC2)N(Cc2cc3c(cc2Br)OCO3)C=C1C(=O)OCCS(C)(=O)=O (stereo not given) | 0.741 | -0.289 (inactive) | -0.0573 | -0.0322 | 0.774 | 0.88 | 0.495 | 0.531 | 0.45 | 0.544
